Source: the supplement of paper PMC6089552
Hit rate of the full screen: of about 3,200 compounds, about 300 (9.4%) showed activity. The sample as a whole holds a higher share of actives than the screen did.

Tested on: A673/TR/shEF
Experiment: cell viability (LOESS-normalised, relative to median of negative controls) (log2 ratio); higher = more viable cells (less compound effect), active = hit call of the paper (over 3 MAD below the median)
Settings: treatment time: 72 h
Procedure, shortened: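 A673/TR/shEF Ewing sarcoma cells were plated at 1,500 per well in 384-well plates and cultured with or without doxycycline, added 24 h before compounds, to induce EWS-FLI1 shRNA knockdown. Library compounds at two or more concentrations, alongside DMSO controls, were applied for three days. Cell viability was measured by CellTiter-Glo luminescence on an Envision reader. Readings were LOESS-corrected per plate, divided by the median of negative controls and log2-transformed, and hits were wells lying at least three median absolute deviations from the median of all screened wells.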

[1] = 0.25 µM, library screen: screen1, EWS-FLI1 expression: high (no doxycycline)
[2] = 0.25 µM, library screen: screen1, EWS-FLI1 expression: low (doxycycline-induced shRNA knockdown)
[3] = 2.5 µM, library screen: screen1, EWS-FLI1 expression: high (no doxycycline)
[4] = 2.5 µM, library screen: screen1, EWS-FLI1 expression: low (doxycycline-induced shRNA knockdown)
[5] = 0.25 µM, library screen: screen2, EWS-FLI1 expression: high (no doxycycline)
[6] = 0.25 µM, library screen: screen2, EWS-FLI1 expression: low (doxycycline-induced shRNA knockdown)
[7] = 2.5 µM, library screen: screen2, EWS-FLI1 expression: high (no doxycycline)
[8] = 2.5 µM, library screen: screen2, EWS-FLI1 expression: low (doxycycline-induced shRNA knockdown)
[9] = 0.103 µM, library screen: screen3, EWS-FLI1 expression: high (no doxycycline)
[10] = 0.103 µM, library screen: screen3, EWS-FLI1 expression: low (doxycycline-induced shRNA knockdown)
[11] = 0.308 µM, library screen: screen3, EWS-FLI1 expression: high (no doxycycline)
[12] = 0.308 µM, library screen: screen3, EWS-FLI1 expression: low (doxycycline-induced shRNA knockdown)
[13] = 0.926 µM, library screen: screen3, EWS-FLI1 expression: high (no doxycycline)
[14] = 0.926 µM, library screen: screen3, EWS-FLI1 expression: low (doxycycline-induced shRNA knockdown)
[15] = 2.8 µM, library screen: screen3, EWS-FLI1 expression: high (no doxycycline)
[16] = 2.8 µM, library screen: screen3, EWS-FLI1 expression: low (doxycycline-induced shRNA knockdown)
[17] = 8.3 µM, library screen: screen3, EWS-FLI1 expression: high (no doxycycline)
[18] = 8.3 µM, library screen: screen3, EWS-FLI1 expression: low (doxycycline-induced shRNA knockdown)
[19] = 25 µM, library screen: screen3, EWS-FLI1 expression: high (no doxycycline)
[20] = 25 µM, library screen: screen3, EWS-FLI1 expression: low (doxycycline-induced shRNA knockdown)

O=C(O)c1cc(=O)c(O)c2c(O)c(O)ccc2c1
cell viability (log2) [1]: 0.0685 (inactive)
cell viability (log2) [2]: 0.0312 (inactive)
cell viability (log2) [3]: 0.157 (inactive)
cell viability (log2) [4]: 0.0783 (inactive)

Fc1cccc(CN2CCN(Cc3ccco3)CC2)c1
cell viability (log2) [1]: 0.0188 (inactive)
cell viability (log2) [2]: 0.159 (inactive)
cell viability (log2) [3]: 0.104 (inactive)
cell viability (log2) [4]: 0.135 (inactive)

C=CCCCCCCCCCCCC=CC(O)COC(C)=O (centres undefined)
cell viability (log2) [1]: -0.0116 (inactive)
cell viability (log2) [2]: 0.0382 (inactive)
cell viability (log2) [3]: 0.137 (inactive)
cell viability (log2) [4]: 0.0541 (inactive)

CC12CCC(=O)C=C1CCC1C2C(O)CC2(C)C1CCC2(O)C(=O)COC(=O)CCC(=O)O (centres undefined)
cell viability (log2) [5]: 0.252 (inactive)
cell viability (log2) [6]: 0.0354 (inactive)
cell viability (log2) [7]: 0.189 (inactive)
cell viability (log2) [8]: 0.145 (inactive)

CCSCCOC(=O)C1=C(C)NC2=C(C(=O)CC(C)(C)C2)C1c1coc2ccccc2c1=O (centres undefined)
cell viability (log2) [1]: 0.0909 (inactive)
cell viability (log2) [2]: 0.0763 (inactive)
cell viability (log2) [3]: 0.107 (inactive)
cell viability (log2) [4]: 0.00786 (inactive)

CCOc1ccc2nc(SC)nc(C)c2c1
cell viability (log2) [1]: 0.0636 (inactive)
cell viability (log2) [2]: 0.0768 (inactive)
cell viability (log2) [3]: 0.137 (inactive)
cell viability (log2) [4]: -0.103 (inactive)

CC1CC2C3CCC4=CC(=O)C=CC4(C)C3C(=O)CC2(C)[C@@]1(O)C(=O)CO (some centres undefined)
cell viability (log2) [9]: 0.145 (inactive)
cell viability (log2) [10]: -0.00246 (inactive)
cell viability (log2) [11]: 0.132 (inactive)
cell viability (log2) [12]: 0.12 (inactive)
cell viability (log2) [13]: 0.101 (inactive)
cell viability (log2) [14]: 0.0958 (inactive)
cell viability (log2) [15]: 0.116 (inactive)
cell viability (log2) [16]: 0.077 (inactive)
cell viability (log2) [17]: 0.0168 (inactive)
cell viability (log2) [18]: 0.08 (inactive)
cell viability (log2) [19]: 0.0762 (inactive)
cell viability (log2) [20]: 0.0993 (inactive)

COc1ccc(CN2CCN(Cc3ccccc3Br)CC2)cc1OC
cell viability (log2) [1]: 0.0838 (inactive)
cell viability (log2) [2]: 0.133 (inactive)
cell viability (log2) [3]: 0.0605 (inactive)
cell viability (log2) [4]: 0.115 (inactive)

Cc1cc(O)c2c(c1)Cc1cccc(O)c1C2=O
cell viability (log2) [1]: 0.119 (inactive)
cell viability (log2) [2]: 0.00964 (inactive)
cell viability (log2) [3]: 0.16 (inactive)
cell viability (log2) [4]: 0.111 (inactive)

O=C1CSC(=O)N1CCN1C(=O)SC(=Cc2ccc(O)cc2)C1=O
cell viability (log2) [1]: 0.0789 (inactive)
cell viability (log2) [2]: 0.0957 (inactive)
cell viability (log2) [3]: 0.0804 (inactive)
cell viability (log2) [4]: -0.00491 (inactive)

O=C(Oc1cc(O)cc2c1CC(OC(=O)c1cc(O)c(O)c(O)c1)C(c1ccc(O)c(O)c1)O2)c1cc(O)c(O)c(O)c1 (centres undefined)
cell viability (log2) [1]: 0.117 (inactive)
cell viability (log2) [2]: -0.00743 (inactive)
cell viability (log2) [3]: 0.128 (inactive)
cell viability (log2) [4]: -0.0369 (inactive)

CCCCCCCCCCCCCCCCCC(=O)NCC(COP(=O)([O-])OCC[N+](C)(C)C)OCC (centres undefined)
cell viability (log2) [5]: 0.252 (inactive)
cell viability (log2) [6]: 0.0979 (inactive)
cell viability (log2) [7]: 0.243 (inactive)
cell viability (log2) [8]: 0.0461 (inactive)

CC(CN1c2ccccc2Sc2cccnc21)N(C)C (centres undefined)
cell viability (log2) [1]: 0.132 (inactive)
cell viability (log2) [2]: 0.0453 (inactive)
cell viability (log2) [3]: 0.0549 (inactive)
cell viability (log2) [4]: 0.034 (inactive)

COc1cc2ncnc(Nc3ccc(O)cc3)c2cc1OC
cell viability (log2) [5]: 0.241 (inactive)
cell viability (log2) [6]: 0.0114 (inactive)
cell viability (log2) [7]: 0.112 (inactive)
cell viability (log2) [8]: 0.0956 (inactive)

CN(C)c1cc2c(Nc3ccc4c(cnn4Cc4ccccc4)c3)ncnc2cn1
cell viability (log2) [5]: 0.124 (inactive)
cell viability (log2) [6]: 0.0545 (inactive)
cell viability (log2) [7]: 0.147 (inactive)
cell viability (log2) [8]: 0.0613 (inactive)

C#Cc1cccc(Nc2ncnc3cc(OCCOC)c(OCCOC)cc23)c1
cell viability (log2) [9]: 0.107 (inactive)
cell viability (log2) [10]: 0.0915 (inactive)
cell viability (log2) [11]: 0.189 (inactive)
cell viability (log2) [12]: 0.0523 (inactive)
cell viability (log2) [13]: 0.0696 (inactive)
cell viability (log2) [14]: 0.0933 (inactive)
cell viability (log2) [15]: 0.0439 (inactive)
cell viability (log2) [16]: 0.0596 (inactive)
cell viability (log2) [17]: 0.105 (inactive)
cell viability (log2) [18]: 0.0233 (inactive)
cell viability (log2) [19]: -0.0778 (inactive)
cell viability (log2) [20]: -0.0451 (inactive)

COCC(=O)NC/C=C/c1ccc2ncnc(Nc3ccc(Oc4ccc(C)nc4)c(C)c3)c2c1
cell viability (log2) [9]: 0.0492 (inactive)
cell viability (log2) [10]: 0.0262 (inactive)
cell viability (log2) [11]: -0.0204 (inactive)
cell viability (log2) [12]: 0.0495 (inactive)
cell viability (log2) [13]: -0.0118 (inactive)
cell viability (log2) [14]: 0.013 (inactive)
cell viability (log2) [15]: -0.0655 (inactive)
cell viability (log2) [16]: -0.0248 (inactive)
cell viability (log2) [17]: -0.00849 (inactive)
cell viability (log2) [18]: 0.0384 (inactive)
cell viability (log2) [19]: -0.127 (inactive)
cell viability (log2) [20]: -0.105 (inactive)

COc1cc2ncnc(Nc3cccc(Cl)c3)c2cc1OC
cell viability (log2) (0.025 µM, library screen: screen1, EWS-FLI1 expression: high (no doxycycline)): 0.237 (inactive)
cell viability (log2) (0.025 µM, library screen: screen1, EWS-FLI1 expression: low (doxycycline-induced shRNA knockdown)): 0.01 (inactive)
cell viability (log2) [1]: 0.289
cell viability (log2) [2]: 0.0337 (inactive)
cell viability (log2) [5]: 0.134 (inactive)
cell viability (log2) [6]: 0.0168 (inactive)
cell viability (log2) [3]: -0.137 (active)
cell viability (log2) [4]: 0.122 (inactive)
cell viability (log2) [7]: 0.175 (inactive)
cell viability (log2) [8]: 0.00846 (inactive)
cell viability (log2) (25 µM, library screen: screen1, EWS-FLI1 expression: high (no doxycycline)): -0.119 (active)
cell viability (log2) (25 µM, library screen: screen1, EWS-FLI1 expression: low (doxycycline-induced shRNA knockdown)): 0.297

C#Cc1cccc(Nc2ncnc3cc(OC)c(OCCCCCCC(=O)NO)cc23)c1
cell viability (log2) [9]: -0.0787 (inactive)
cell viability (log2) [10]: -0.0134 (inactive)
cell viability (log2) [11]: -0.0791 (inactive)
cell viability (log2) [12]: -0.0194 (inactive)
cell viability (log2) [13]: -0.53 (active)
cell viability (log2) [14]: -0.197 (active)
cell viability (log2) [15]: -1.73 (active)
cell viability (log2) [16]: -0.607 (active)
cell viability (log2) [17]: -2.92 (active)
cell viability (log2) [18]: -0.618 (active)
cell viability (log2) [19]: -3.65 (active)
cell viability (log2) [20]: -1.64 (active)

CC(C)CC1NC(=O)CNC1=O (centres undefined)
cell viability (log2) [1]: 0.138 (inactive)
cell viability (log2) [2]: 0.0779 (inactive)
cell viability (log2) [3]: 0.0859 (inactive)
cell viability (log2) [4]: 0.0262 (inactive)

Oc1ccc2c(c1)O[C@H](c1ccc(O)c(O)c1)[C@@H](O)C2
cell viability (log2) [1]: 0.0741 (inactive)
cell viability (log2) [2]: -0.0244 (inactive)
cell viability (log2) [3]: 0.0985 (inactive)
cell viability (log2) [4]: 0.085 (inactive)

COc1cc(O)c2c(=O)cc(-c3ccc(OC)c(-c4c(O)cc(O)c5c(=O)cc(-c6ccc(O)cc6)oc45)c3)oc2c1
cell viability (log2) [1]: 0.0329 (inactive)
cell viability (log2) [2]: 0.0664 (inactive)
cell viability (log2) [3]: 0.144 (inactive)
cell viability (log2) [4]: -0.0351 (inactive)

CC(=O)OCC(=O)[C@@]1(O)CC[C@H]2[C@@H]3CC[C@@H]4C[C@H](OC(C)=O)CC[C@]4(C)[C@H]3C(=O)C[C@@]21C
cell viability (log2) [1]: 0.118 (inactive)
cell viability (log2) [2]: 0.0343 (inactive)
cell viability (log2) [3]: 0.0611 (inactive)
cell viability (log2) [4]: -0.0696 (inactive)

NC(CCC(=O)NCS(=O)(=O)O)C(=O)O (centres undefined)
cell viability (log2) [5]: 0.192 (inactive)
cell viability (log2) [6]: 0.0399 (inactive)
cell viability (log2) [7]: 0.0879 (inactive)
cell viability (log2) [8]: 0.0533 (inactive)

N/C(=N/c1nc2ccccc2o1)NC(=O)c1cccc(Br)c1
cell viability (log2) [1]: 0.0693 (inactive)
cell viability (log2) [2]: -0.0125 (inactive)
cell viability (log2) [3]: 0.162 (inactive)
cell viability (log2) [4]: -0.0831 (inactive)

CN(Cc1ccccc1)C(=O)C=Cc1ccc([N+](=O)[O-])cc1
cell viability (log2) [1]: 0.0837 (inactive)
cell viability (log2) [2]: 0.078 (inactive)
cell viability (log2) [3]: 0.013 (inactive)
cell viability (log2) [4]: 0.137 (inactive)
